A short description of test [1]: IUF_NPC2c_oligodendrocyte_migration_120hr: Leibniz Research Institute for Environmental Medicine (IUF) 120-hour Neural Progenitor Cell Migration Assay for Oligodendrocyte Migration (NPC2c) (AID 2284297).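 Further: O4-positive oligodendrocyte migration distance divided by radial glia migration distance.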 An outline of the steps: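 Exposure runs 5 days from differentiation onset at 37C, seven concentrations plus solvent control, DMSO at most 0.1%, applied to primary hNPC spheres on laminin. After fixation, O4 immunostaining gives oligodendrocyte distance from the sphere core, relative to radial glia migration.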

Test [2] is described as follows: IUF_NPC2a_radial_glia_migration_120hr: Leibniz Research Institute for Environmental Medicine (IUF) 120-hour Neural Progenitor Cell Migration Assay for Radial Glia Migration (NPC2a) (AID 2284298). The procedure, abridged: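 Migration distance in um, sphere core edge to migration-area edge, derived by nuclei-density algorithm from Hoechst images after 120 h compound exposure. Primary hNPC spheres differentiated on poly-D-lysine/laminin in N2 medium, 37C; medium half-replaced day 3.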

A short description of test [3]: IUF_NPC2a_radial_glia_migration_72hr: Leibniz Research Institute for Environmental Medicine (IUF) 72-hour Neural Progenitor Cell Migration Assay for Radial Glia Migration (NPC2a) (AID 2284299). The procedure, abridged: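 Primary hNPC spheres, fetal brain GW 16-19, on PDL/laminin; DMEM/F12 3:1 + 1% N2. Compound dosed day 0, 7 conc. + SC, half-medium refresh day 3. 72 h brightfield, migration distance core-to-front (um), 4 directions averaged.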

Read-out in test [4]: Interleukin-1 alpha (IL1a), IL1A (gene 3552)
The experiment in a line: BSK_IMphg_IL1a: BioMAP Diversity Plus: IMphg Assay for Interleukin-1 alpha (IL1a) Biomarker Activity (AID 2284290). Conditions: primary human endothelial cells with macrophages. The procedure, abridged:
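Human venular endothelial cells co-cultured with macrophages, IMphg system. IL-1α is measured by ELISA 24 h after dosing and fitted in the positive direction against DMSO. Cytotoxicity is assessed by SRB staining of parallel cultures.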

Read-out in test [5]: E-selectin (Homo sapiens) (UniProt P16581)
The experiment in a line: BSK_IMphg_ESelectin: BioMAP Diversity Plus: IMphg Assay for Eselectin Biomarker Activity (AID 2284291). Particulars: primary human endothelial cells with macrophages. The procedure: BSK_IMphg is a cell-based, multiplexed-readout assay that uses venular endothelial cells and macrophages, a human vascular primary cell, with measurements taken at 24 hours after chemical dosing in a microplate: 96-well plate.BSK_IMphg_ESelectin is an assay component measured in the BSK_IMphg assay. It measures E-selectin antibody related to regulation of gene expression using ELISA technology.Data from the assay component BSK_IMphg_ESelectin was analyzed at the endpoint, BSK_IMphg_ESelectin, in the positive analysis fitting direction relative to DMSO as the negative control and baseline of activity. Using a type of binding reporter, gain or loss-of-signal activity can be used to understand protein changes. To generalize the intended target to other relatable targets, this assay endpoint is annotated to the 'cell adhesion molecules' intended target family, where the subfamily is 'selectins'.
The levels of cell surface (or secreted, indicated by the prefix "s") biomarker endpoints were measured by ELISA. Overt cytotoxicity to cells in confluent adherent cultures (all systems other than the BT system) was assessed by measuring total protein levels using sulforhodamine B (SRB) staining in parallel cultures at the time of biomarker measurements, indicated as SRB endpoints. For proliferation assays for adherent cell types, individual cell types are cultured at sub-confluence and relative cell numbers quantified by SRB staining at time points optimized for each system (48 h: 3C and CASM3C systems; 72 h: BT and HDF3CGF systems; 96 h: SAg system). SRB was performed by staining cells with 0.1% SRB after fixation with 10% TCA and reading wells at 560 nm.Viability and proliferation of PBMC (T cells) was quantified by Alamar Blue reduction for the SAg and BT systems. […] Then, Alamar Blue (20 uL/well) (Invitrogen, Cat DAL1100) was added for 6 h, and the plates were read with a fluorescence microplate reader at 546/580 nm (excitation/emission). […] Plates were read after 6 h.

Test [6] can be described thus: BSK_IMphg_SRB: Viability Assessment in the BioMAP Diversity Plus: IMphg Assay (AID 2284292).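 Further: measured one day after compound addition.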 Conditions: primary human endothelial cells with macrophages. An outline of the steps: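 Human venular endothelial cells with macrophages, 24 h after chemical dosing; total protein by 0.1% SRB staining after 10% TCA fixation, read at 560 nm. Positive-direction fitting versus DMSO baseline.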

Read-out in test [7]: Macrophage colony-stimulating factor (MCSF), CSF1 (gene 1435)
The experiment in a line: BSK_IMphg_MCSF: BioMAP Diversity Plus: IMphg Assay for Macrophage colony-stimulating factor (MCSF) Biomarker Activity (AID 2284293). Particulars: primary human endothelial cells with macrophages. The procedure, abridged:
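Co-culture of human venular endothelial cells and macrophages, 24 hours of chemical exposure. M-CSF quantified by ELISA, with parallel SRB total-protein staining for cytotoxicity; activity fitted relative to DMSO.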

Read-out in test [8]: Interleukin-10 (IL10), IL10 (gene 3586)
Nature of the test: BSK_IMphg_IL10: BioMAP Diversity Plus: IMphg Assay for Interleukin-10 (IL10) Biomarker Activity (AID 2284294). Conditions: primary human endothelial cells with macrophages. The procedure, abridged: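 Human venular endothelial cells cocultured with macrophages, dosed 24 h; IL-10 measured by ELISA, activity relative to DMSO. Cytotoxicity assessed in parallel cultures by sulforhodamine B total-protein staining.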

Test [9] is described as follows: BSK_IMphg_SRB.Mphg: Macrophage Viability Assessment in the BioMAP Diversity Plus: IMphg Assay (AID 2284295). Conditions: primary human endothelial cells with macrophages. The procedure, abridged: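 Venular endothelial cells co-cultured with macrophages, read 24 h after dosing. Total protein measured by 0.1% SRB staining after 10% TCA fixation, absorbance at 560 nm. Fitted in positive direction against DMSO baseline.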

Read-out in test [10]: Thrombomodulin, THBD (gene 7056)
Nature of the test: BSK_LPS_Thrombomodulin: BioMAP Diversity Plus: LPS Assay for Thrombomodulin Biomarker Activity (AID 2284296). Particulars: outcome: primary human HUVEC with PBMC unless noted. The procedure: BSK_LPS is a cell-based, multiplexed-readout assay that uses umbilical vein endothelium and peripheral blood mononuclear cells, a human vascular primary cell co-culture, with measurements taken at 24 hours after chemical dosing in a 96-well plate.BSK_LPS_Thrombomodulin is an assay component measured in the BSK_LPS assay. It measures Thrombomodulin antibody related to regulation of gene expression using ELISA technology.Data from the assay component BSK_LPS_Thrombodulin was analyzed at the endpoint, BSK_LPS_Thrombomodulin, in the positive analysis fitting direction relative to DMSO as the negative control and baseline of activity. Using a type of binding reporter, gain or loss-of-signal activity can be used to understand protein changes. To generalize the intended target to other relatable targets, this assay endpoint is annotated to the 'gpcr' intended target family, where the subfamily is 'rhodopsin-like receptor'.
The levels of cell surface (or secreted, indicated by the prefix "s") biomarker endpoints were measured by ELISA. Overt cytotoxicity to cells in confluent adherent cultures (all systems other than the BT system) was assessed by measuring total protein levels using sulforhodamine B (SRB) staining in parallel cultures at the time of biomarker measurements, indicated as SRB endpoints. For proliferation assays for adherent cell types, individual cell types are cultured at sub-confluence and relative cell numbers quantified by SRB staining at time points optimized for each system (48 h: 3C and CASM3C systems; 72 h: BT and HDF3CGF systems; 96 h: SAg system). SRB was performed by staining cells with 0.1% SRB after fixation with 10% TCA and reading wells at 560 nm.Viability and proliferation of PBMC (T cells) was quantified by Alamar Blue reduction for the SAg and BT systems. For PBMC viability (referred to as PBMC Cytotoxicity within the assay endpoint names), cells were plated (75,000/well in a 96-well plate) and then chemical samples added for 1 h before addition of activators, SEB and TSST-1 (20 ng/mL final concentration each). Cells were incubated for 90 h. Then, Alamar Blue (20 uL/well) (Invitrogen, Cat DAL1100) was added for 6 h, and the plates were read with a fluorescence microplate reader at 546/580 nm (excitation/emission). For PBMC proliferation, cells were plated and activated as above but incubated for only 16 h prior to addition of Alamar Blue. Plates were read after 6 h.

The source holds several records for some structures; these can differ, active in one and inactive in another. Calls of active or inactive are those of the source. How the source made its calls: active means hit-call score of the fitted dose curve at least 0.9, where 1 is the maximum; inactive means score below 0.9.

E-selectin (Homo sapiens), sequence (P16581 whole entry, looked up): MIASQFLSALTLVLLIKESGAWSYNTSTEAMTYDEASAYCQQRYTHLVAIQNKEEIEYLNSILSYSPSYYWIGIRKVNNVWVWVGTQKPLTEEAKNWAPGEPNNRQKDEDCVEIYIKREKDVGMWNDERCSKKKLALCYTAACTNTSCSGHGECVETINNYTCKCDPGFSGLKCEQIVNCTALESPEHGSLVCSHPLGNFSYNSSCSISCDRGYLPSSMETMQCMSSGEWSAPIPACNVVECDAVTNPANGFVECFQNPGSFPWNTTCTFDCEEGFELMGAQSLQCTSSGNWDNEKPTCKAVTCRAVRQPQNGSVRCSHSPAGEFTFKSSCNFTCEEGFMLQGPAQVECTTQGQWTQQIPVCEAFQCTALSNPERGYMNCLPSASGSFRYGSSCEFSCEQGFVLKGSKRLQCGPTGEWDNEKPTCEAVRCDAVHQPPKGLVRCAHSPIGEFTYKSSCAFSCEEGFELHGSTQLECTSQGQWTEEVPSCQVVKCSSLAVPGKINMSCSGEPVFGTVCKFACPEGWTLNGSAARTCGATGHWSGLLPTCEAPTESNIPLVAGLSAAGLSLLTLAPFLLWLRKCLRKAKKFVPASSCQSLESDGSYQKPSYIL

Regarding `CCOP(=S)(OCC)Oc1nc(Cl)c(Cl)cc1Cl`, the result in test [1], in [2] and in test [3] was inactive.
For `O=C(O)C(F)(F)C(F)(F)C(F)(F)C(F)(F)C(F)(F)C(F)(F)C(F)(F)C(F)(F)C(F)(F)C(F)(F)F`, the result in test [4], in [5], in [6], in test [7], in [8] and in [9] was inactive. Besides, the result in test [10] was inactive.
Take `O=C(O)CCC(F)(C(F)(F)F)C(F)(F)F`: the outcome in [4], in test [5], in test [6], in [7], in test [8] and in test [9] was inactive. Also, the outcome in test [10] was inactive.
As usually defined, the AC50 is the concentration giving half of the maximal activity seen. In the case of `COC(=O)Cc1ccccc1`, in test [10], the AC50 was 2180 nM (active) and the outcome is “inactive [setting not given]”.
As for `COP(=O)(OC)O/C(=C\Cl)c1cc(Cl)c(Cl)cc1Cl`, the AC50 in test [1] is 603 nM (active); in test [2], 638 nM (active); in test [3] it was 1030 nM (active).
As for `CC(=O)OC(c1ccccc1)C(Cl)(Cl)Cl` (stereo not given), the result in test [10] was inactive.
Regarding `O=C(O)C(F)(F)C(F)(F)C(F)(F)C(F)(F)C(F)(F)C(F)(F)F`, the result in test [4], in [5], in test [6], in test [7], in [8] and in test [9] was inactive. In addition, the result in [10] was inactive.

(Values after PubChem BioAssay (EPA / NIEHS).)
